Assay results from PubChem BioAssay (NCI).
The panel holds about 83,000 compounds, 20% with a hit somewhere; the sample as a whole holds those more often.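 Growth was measured after 48 h exposure to one concentration of compound in 96-well plates. Values under 10 count as active.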 Activity calls are given as the source filed them.

Each compound was assayed on 786-0 renal (assay: NCI-60 one-dose screen, 48 h (100 = growth as untreated, 0 = no growth, -100 = all killed)). Conditions: 10 µM unless noted.

SMILES | growth
NNC(=O)c1sc2nc(-c3cnccn3)cc(-c3cccs3)c2c1N | 108% (inactive)
Cn1cc(-c2nnc(N)nc2-c2cn(C)c3ccc(F)cc23)c2cc(F)ccc21 | 86.1% (inactive)
COc1ccccc1/C=C/C=N/NC1=NC2C(S1)N(C)C(=O)N2c1ccccc1 (configuration not stated) | 16.8% (inactive)
C[C@H]1[C@H](C)CC[C@]2(COC(=O)c3cccnc3)CC[C@]3(C)C(=CC[C@@H]4[C@@]5(C)CCCNC(C)(C)[C@@H]5CC[C@]43C)[C@H]12 | 70.7% (inactive)

What follows are compounds tested on COLO 205 colon in the same assay as above. Conditions: 10 µM unless noted.

SMILES | growth
CC1(C)CC[C@]2(C(=O)O)CC[C@]3(C)C(=CCC4[C@@]5(C)C[C@@H](O)[C@@H]6OC(c7ccccc7O)OC[C@@]6(C)C5CC[C@]43C)C2C1 (some centres not stated) | 29.7% (inactive)
CN(c1ccc(Br)cc1)S(=O)(=O)c1ccc(-c2cnc(C3CC3)o2)cc1 | 4.79% (active)
CN1CCN(c2nc(-c3csc(-c4ccncc4)n3)cc3ccccc23)CC1 | 39.6% (inactive)
O=C(O)c1ccc(-n2cc(CNc3ccc(F)cc3)c(-c3ccc(C(F)(F)F)cc3)n2)cc1 | 103% (inactive)
CSc1nccc(-c2c(-c3ccc(F)c(OCc4ccc(F)cc4)c3)nc3sccn23)n1 | 83.8% (inactive)
O=C(COc1ccc(C2SCC(=O)N2c2ccccc2)cc1)c1ccccc1 (configuration not stated) | 111% (inactive)
O=C(O)CNS(=O)(=O)c1ccc(Oc2ccc(S(=O)(=O)NCC(=O)O)cc2)cc1 | 109% (inactive)
Cn1nc(Nc2ccccc2)c(C(=O)NN)c1N | 104% (inactive)
COc1cc(/C=N/n2cnc3oc(-c4ccccc4)cc3c2=N)cc(CN2CCN(C)CC2)c1O | 80.9% (inactive)
CC(C)SC1=NC(=C(C(=N1)NC2=ClC=CC=C2)C#N)C3=CC=CC=C3 | 71.4% (inactive)
NS(=O)(=O)c1ccc(Nc2nc(N/N=C/c3ccc(F)cc3)nc(Nc3ccccc3)n2)cc1 | 20.9% (inactive)
C#C[C@]1(O)CC[C@H]2[C@@H]3CC=C4c5sc(Nc6cccc(C)n6)nc5CC[C@]4(C)[C@H]3CC[C@@]21C | 68.3% (inactive)
CNC(=O)c1cc(Oc2ccc3nc(NC(=O)c4cc(C)cc(C)c4)sc3c2)ccn1 | 85.4% (inactive)
C=C(C)[C@@H]1CC[C@]2(COS(C)(=O)=O)CC[C@]3(C)[C@H](CC[C@@H]4[C@@]5(C)CCCNC(C)(C)[C@@H]5CC[C@]43C)[C@@H]12 | 0.735% (active)
CC(C)=CCc1c2c(c(O)c3c1O[C@]14C(=C[C@@H]5C[C@H]1C(C)(C)O[C@@]4(C/C=C(/C)C(=O)O)C5=O)C3=O)CC(O)C(C)(C)O2 (some centres not stated) | -67% (active)
O=C(Cn1cc(CN2C(=O)c3ccc([N+](=O)[O-])cc3C2=O)nn1)Nc1ccccc1Br | 117% (inactive)
COc1cc(-c2nc(SCc3ccc(C)cc3)[nH]c(=O)c2C#N)ccc1OCc1ccccc1 | 119% (inactive)
CC(C)N=C(N/C(N)=N/c1nc2ccccc2s1)NC(C)C | 55.6% (inactive)
O=C(Nc1cc(Cl)cc(Cl)c1)Nc1ccc2oc(=O)ccc2c1 | -10.9% (active)

SMILES | growth
CS(=O)(=O)c1nccc(-c2c(-c3ccc(F)c(OCc4ccccc4)c3)nc3sccn23)n1 | 106% (inactive)
COc1ccc(C2C(C#N)=C(N)Oc3c2sc2ccc(C)cc32)cc1 (configuration not stated) | 36.8% (inactive)
C#C[C@]1(O)CC[C@H]2[C@@H]3CC=C4c5sc(-c6ccccn6)nc5CC[C@]4(C)[C@H]3CC[C@@]21C | 90.9% (inactive)
COc1ccc(OC)c([C@H]2c3[nH]c4ccccc4c3C[C@H]3C(=O)N(CCCCCCC(=O)NO)CC(=O)N23)c1 | 86.4% (inactive)
Cc1cnc2nc(NN)[nH]n12 | 101% (inactive)
COc1ccc(-c2nc3cc(Cl)c(Cl)cc3n2CC(=O)N=Nc2c(O)[nH]c3ccc(Br)cc23)cc1 | -37.9% (active)
O=C(NCCCCCCNC(=O)c1c2c(nc3ccccc13)-c1cccnc1SC2)c1c2c(nc3ccccc13)-c1cccnc1SC2 | 28.8% (inactive)
COc1ccc(-c2ccc3c4c(cccc24)C(=O)N(N2C(=O)c4cccc5cccc(c45)C2=O)C3=O)cc1 | 103% (inactive)
COc1ccc(-c2nc3cc(Cl)c(Cl)cc3n2CC(=O)N=Nc2c(O)[nH]c3ccc(Cl)cc23)cc1 | -3.46% (active)
CCOC(=O)c1c(NCC(=O)Nc2ccc(Br)cc2)sc2c1CCCC2 | 33.3% (inactive)
CN1C(=O)/C(=C/C=C/c2ccco2)SC1=S | 94.3% (inactive)
COc1ccc(-c2nnc(SCc3ccc(O)c4ncccc34)o2)cc1 | 102% (inactive)
C#CCOc1ccc(/C=N/Nc2nc(-c3cc4cc(Br)cc(Br)c4oc3=O)cs2)cc1 | 100% (inactive)
CS(=O)c1nccc(-c2c(-c3ccc(F)c(OCCc4ccc(F)cc4)c3)nc3sccn23)n1 (configuration not stated) | 102% (inactive)
O=C1[C@@H]2Cc3c([nH]c4ccccc34)[C@H](c3c(Cl)cccc3Cl)N2C(=O)CN1C1CCN(Cc2c(F)cccc2F)CC1 | 90.6% (inactive)
NNC(=O)c1sc2nc(-c3cnccn3)cc(-c3cccs3)c2c1N | 102% (inactive)
Cn1cc(-c2nnc(N)nc2-c2cn(C)c3ccc(F)cc23)c2cc(F)ccc21 | 107% (inactive)
COc1ccccc1/C=C/C=N/NC1=NC2C(S1)N(C)C(=O)N2c1ccccc1 (configuration not stated) | -4.6% (active)
C[C@H]1[C@H](C)CC[C@]2(COC(=O)c3cccnc3)CC[C@]3(C)C(=CC[C@@H]4[C@@]5(C)CCCNC(C)(C)[C@@H]5CC[C@]43C)[C@H]12 | 43.9% (inactive)
